PrPC surface inh: cell surface PrPC inhibition, primary TR-FRET screen; P04156; TR-FRET read-out; inhibition, % at 13.8 µM; 0.43% of 370,000 active; AID 720596; in the data active means inhibition above about 24%
ugtP null kill: kills S. aureus RN4220 lacking UgtP | S. aureus RN4220 ugtP deletion, OD600 growth, 16 h | AID 1259309 | 0.54% of 330,000 active | growth inhibition, % (concentration not given with the values); in the data active means growth inhibition above about 68%
PrP UTR inh: suppresses PrP 5' UTR mRNA reporter expression; cell-based PrP 5' UTR mRNA reporter, plate reader; inhibition, % (concentration not given with the values); 0.35% of 340,000 active; in the data active means inhibition above about 52%
PfHsp40 rescue: rescue of PfHsp40-mediated yeast toxicity | 0.68% of 340,000 active | growth rescue, % at 12.5 µM | S. cerevisiae expressing PfHsp40, growth rescue, ATP luminescence | AID 504582; in the data active means growth rescue above about 28%, passing the limit was not always enough;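 further: yeast W303a lacking pdr1 and pdr3 grown in galactose medium; growth measured after three days at 30 °C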
Sa RN4220 lethal: kills Staphylococcus aureus RN4220 | inhibition, % (no concentration beside the values) | AID 1259311 | S. aureus RN4220 growth, OD600, 16 h | 0.33% of 330,000 active; in the data active means inhibition above about 85%
CCHF vOTU inh: CCHFV vOTU protease inhibition; 0.55% of 370,000 active; Pep-AMC fluorescence; inhibition, % at 11.5 µM; AID 651958; in the data active means inhibition above about 30%
PrPC TRFRET cf: cell surface PrPC inhibition, TR-FRET confirmation; cell surface PrPC level; 65% of 1,500 active; shares compounds with PrPC surface inh; inhibition, % at 13.8 µM; in the data active means inhibition above about 25%
LD9 cytotox: kills or reduces viability of LD9 cells in PrPc counter-screen. 29% of 1,500 active. inhibition, % at 13.8 µM. LD9 cells cytotoxicity, luminescence viability. shares compounds with PrPC surface inh. AID 743201; in the data active means inhibition above about 9.5%
Hits are given with their value; - = inactive; . = not tested or not shown. Hits are enriched below; roughly 2.1% of the tested compounds scored in any of these assays.

SMILES	PrPC surface inh	ugtP null kill	PrP UTR inh	PfHsp40 rescue	Sa RN4220 lethal	CCHF vOTU inh	PrPC TRFRET cf	LD9 cytotox
Cc1cccc(/C=N/NC(=O)c2c(-c3ccccc3)noc2C)c1O	25.9	.	-	-	.	-	-	-
CC(C)N1CCc2c(sc(NC(=O)C3CCCCC3)c2C(N)=O)C1	32.2	-	-	-	-	-	-	-
Cc1cc(NN=Cc2ccccc2Br)nc2ccccc12	.	-	.	.	-	.	.	.
Cc1ccsc1C=NNc1cn[nH]c(=O)c1Cl	.	-	.	.	-	.	.	.
O=C1NC(=O)N(c2ccc3c(c2)OCO3)C(=O)C1=Cc1ccc(N2CCCC2)o1	.	-	.	.	-	.	.	.
CCOC(=O)CC(=O)CSc1ncnc2c1oc1ccccc12	57.8	-	-	-	-	-	-	-
Fc1cccc2sc(Nc3nc4c(F)cccc4s3)nc12	37.4	.	-	-	.	-	69.6	-
O=C(COc1ccc2ccccc2c1Br)Nc1cccnc1	47.5	-	-	-	-	-	68.1	-
CCOc1cc(S(=O)(=O)n2c(C)nc3ccccc32)ccc1F	59.1	-	-	-	-	-	-	-
O=[N+]([O-])c1ccc(Sc2cccc[n+]2[O-])c2nonc12	37.4	-	-	683.2	-	-	73.0	98.6
O=C(Nc1ccccc1)c1ccc(Nc2c([N+](=O)[O-])cc([N+](=O)[O-])c3ccccc23)cc1	-	.	-	-	.	-	.	.
Cc1ccc(Nc2c(-c3ccccn3)nc3cccc(C)n23)cc1	29.9	100.4	-	-	100.7	-	-	40.2
Cn1c(=O)c2cc(NC(=O)NCc3ccccc3)ccc2n1Cc1cccc(C(F)(F)F)c1	25	.	.	.	.	-	-	-
CCC(C)Sc1ccc(C2N[C@@](C)(C(=O)OC)C3C(=O)N(CC)C(=O)C23)cc1 (stereo partly drawn)	.	-	.	.	-	.	.	.
Cn1c(=O)c2c(nc(CN3CCc4ccccc4C3)n2Cc2ccccc2F)n(C)c1=O	26.5	-	-	-	-	-	-	-
COC(=O)C1=C(C)N(Cc2ccccc2C(F)(F)F)C(=NCc2ccc(C(F)(F)F)cc2)NC1c1cccc(C(F)(F)F)c1 (stereo not drawn)	-	.	.	.	.	-	.	.
O=C(Nc1ccccc1)C1=C(c2ccccc2)S(=O)(=O)CCS1(=O)=O	33.3	100.1	-	-	89.8	-	-	69.6
CC1CN(C(C)CO)C(=O)c2cccc(NC(=O)c3ccncc3)c2OC1CN(C)S(=O)(=O)c1ccccc1 (stereo not drawn)	.	-	.	.	-	.	.	.
COC(=O)C1=CC(C(=O)OC)C2C3=C(C(=O)C24CCCCC4)C(C)n2c(=O)n(C)c(=O)n2C3C1 (stereo not drawn)	.	-	.	.	-	.	.	.
CC(=O)OC1CCC2(C)C(CCC3C4CC=C(C(C)=O)C4(C)OC(=O)CC32)C1 (stereo not drawn)	71.6	.	.	.	.	-	-	91.1
O=S(=O)(/C(=C/c1ccc(C(F)(F)F)cc1)c1nc2ccccc2[nH]1)c1ccccc1	38	-	-	-	-	-	79	97
CC(=O)Nc1ccc(-c2ccnc(-c3ccc(NC(C)=O)cc3)n2)cc1	58	-	-	-	-	-	56	-
Cc1ccc(C(=O)CNc2ccccc2)cc1	-	-	-	-	-	-	.	.
Cc1ccc(C)c(Nc2ccc(C(=O)NCCc3ccccc3)cn2)c1	27	-	-	-	-	-	-	-
CCOC(=O)C(=NNc1ccc(Cl)cc1)c1csc(Nc2ccccc2)n1	.	-	.	.	-	.	.	.
SMILES	PrPC surface inh	ugtP null kill	PrP UTR inh	PfHsp40 rescue	Sa RN4220 lethal	CCHF vOTU inh	PrPC TRFRET cf	LD9 cytotox
CCOC(=O)N1CCN(C(=O)/C(=C/c2ccc(OC)c(OC)c2)NC(=O)c2ccccc2)CC1	28.9	-	-	-	-	-	-	-
CC(=NNc1ccc2ccccc2n1)c1ccccn1	-	.	.	.	.	-	.	.
Cc1ccc(OCC(=O)N2N=C(C(F)(F)F)CC2(O)C(C)(C)C)cc1C (stereo not drawn)	-	-	-	-	-	-	.	.
CC1(C)NC(=O)N(CC(O)COc2ccc(-c3ccc(C#N)cc3)cc2)C1=O (stereo not drawn)	30.1	-	-	-	-	-	-	-
O=C(O)CCC(=O)NNC(=O)COc1ccc2ccccc2c1Br	45.9	-	-	-	-	-	85.2	-
COC(=O)c1ccccc1NC(=O)C1CCCC1	-	-	-	-	-	-	.	.
CN(C)S(=O)(=O)c1cccc(NC(=S)NN=Cc2ccco2)c1	.	-	.	.	-	.	.	.
CS/C(N)=N/N=Cc1ccc([N+](=O)[O-])cc1	.	-	.	.	-	.	.	.
O=C1N(CC(=O)N2CCc3ccccc32)CCN1Cc1ccc(Cl)cc1	45.7	-	-	-	-	-	-	-
O=C(NN=Cc1cccc(F)c1)NC1CCCCC1	.	-	.	.	-	.	.	.
COc1ccc(S(=O)(=O)Nc2nc3c(s2)C(=O)CC(C)(C)C3)cc1	-	-	-	-	-	-	.	.
COc1ccc(NC(=O)c2cc(-c3ccccc3O)n[nH]2)cc1Cl	-	-	-	-	-	-	.	.
CC(=O)C(=NNc1ccccc1[N+](=O)[O-])N1CCCc2ccccc21	.	-	.	.	-	.	.	.
Cc1cc(SCC(=O)NC2CCCC2)nc2ccccc12	27.9	-	-	-	-	-	39.2	-
Cc1ccc(C(=O)Cn2nnc(-c3cccs3)n2)cc1	-	-	-	-	-	-	.	.
CCc1ccc(/C=C2\SC(=S)N(CCCC(=O)NCCCN3CCOCC3)C2=O)cc1	-	.	.	.	.	-	.	.
COc1ccc2c(c1)CCC1(C)CC(=O)C(Br)=C21 (stereo not drawn)	42	.	.	.	.	-	68	-
COc1ccc(C(N)c2csc(NC(=O)Nc3ccccc3C(C)(C)C)n2)cc1 (stereo not drawn)	29.9	.	.	.	.	-	-	-
CCN(CC)C(=O)CSc1nc(O)c(Cc2ccccc2)c(=O)n1-c1ccccc1	59.8	-	-	-	-	-	53.5	-
COc1ccc(CCN2C(=O)CN(Cc3ccccc3)CC2=O)cc1OC	-	-	-	-	-	-	.	.
CC(C=NNC(=O)CSc1ccccn1)=Cc1ccc(C(C)C)cc1	.	-	.	.	-	.	.	.
CN1CC2C3C(=O)N(Cc4ccccc4)C(=O)C3[C@](Cc3ccccc3)(C1=O)N2C(=O)c1ccc(Cl)cc1 (stereo partly drawn)	.	-	.	.	-	.	.	.
CCSCCOC(=O)C1=C(C)N(C)C(=O)NC1c1cc(OC)ccc1OC (stereo not drawn)	42.7	-	-	-	-	-	29.7	-
COC(=O)C1=C(c2ccc(S(C)(=O)=O)cc2)CC2CCC1N2C(=O)NCc1cccc2ccccc12 (stereo not drawn)	.	-	.	.	-	.	.	.
Clc1ccc(Cn2ncc3c(N4CCCCC4)ncnc32)cc1	-	-	-	-	-	-	.	.
Oc1c(Br)cc(C=NNc2ccc(Cl)nn2)cc1Br	.	-	.	.	-	.	.	.
CCC(C=NNC(=O)CCCCC(=O)NN=CC(CC)CC)CC	.	-	.	.	-	.	.	.
O=C(O)c1ccc(N/N=C/c2cccc(F)c2)cc1	-	.	-	-	.	-	.	.
CO[C@H]([C@H](C)/C=C/N(C)C=O)[C@@H](C)C(=O)CC[C@H](C)[C@H](O)[C@H](C)[C@H]1OC(=O)/C=C/C(C)=C/[C@H](O)[C@H](OC)C[C@@H]2C=CC[C@@H](C[C@H](OC)[C@@H](CO)[C@@H](OC)C[C@@H](OC)[C@@H]1C)O2	37.5	.	.	.	.	.	31.8	23.4
CC1NC(=O)C(CCC(N)=O)NC(=O)c2cc([N+](=O)[O-])cc(I)c2NCCCC(C(N)=O)NC1=O (stereo not drawn)	.	-	.	.	-	.	.	.
